# Screens from PubChem BioAssay.
# Sampled rows, rich in hits. Any-hit rate of the full collection: about 0.27%.
# TRPML1 blocker = qHTS for Inhibitors of the Human Mucolipin Transient Receptor Potential 1 (TRPML1); activity change, negative = inhibition, % (test concentration not listed); Mucolipin-1 (Homo sapiens), Q9GZU1; 390,000 compounds, 0.02% hits; TRPML1-inducible cells, Ca2+ dye fluorescence, FDSS; hits give low values; inhibition of EC80 agonist-evoked calcium signal; in the data active means activity change below about -50%; inconclusive means between about -30% and that limit;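 further: stimulus is agonist 54-4 at its EC80 concentration; on the % scale 0 is the no-effect control and ±100 the full control effect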
#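 Tet-induced TRPML1-DL cells loaded with Ca8 no-wash calcium dye were read kinetically on FDSS. Compound addition was followed by EC80 agonist 54-4 (4 uM final); inhibition was read over 110 s.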
# TRPV1 potentiator = HTS Assay for Compounds that Act as Potentiators of the Vanilloid Receptor 1. potentiation, % at 8.33 µM. 320,000 compounds, 0.02% hits. TRPV1-expressing cells, Fluo-8 calcium influx, capsaicin EC20 potentiation. AID 540277, 2011. Transient receptor potential cation channel subfamily V member 1 (Homo sapiens), Q8NER1; in the data active means potentiation above about 80%; inconclusive means between about 30% and that limit; further: 0% is about no effect
# Target sequence (Q8NER1 whole entry, looked up): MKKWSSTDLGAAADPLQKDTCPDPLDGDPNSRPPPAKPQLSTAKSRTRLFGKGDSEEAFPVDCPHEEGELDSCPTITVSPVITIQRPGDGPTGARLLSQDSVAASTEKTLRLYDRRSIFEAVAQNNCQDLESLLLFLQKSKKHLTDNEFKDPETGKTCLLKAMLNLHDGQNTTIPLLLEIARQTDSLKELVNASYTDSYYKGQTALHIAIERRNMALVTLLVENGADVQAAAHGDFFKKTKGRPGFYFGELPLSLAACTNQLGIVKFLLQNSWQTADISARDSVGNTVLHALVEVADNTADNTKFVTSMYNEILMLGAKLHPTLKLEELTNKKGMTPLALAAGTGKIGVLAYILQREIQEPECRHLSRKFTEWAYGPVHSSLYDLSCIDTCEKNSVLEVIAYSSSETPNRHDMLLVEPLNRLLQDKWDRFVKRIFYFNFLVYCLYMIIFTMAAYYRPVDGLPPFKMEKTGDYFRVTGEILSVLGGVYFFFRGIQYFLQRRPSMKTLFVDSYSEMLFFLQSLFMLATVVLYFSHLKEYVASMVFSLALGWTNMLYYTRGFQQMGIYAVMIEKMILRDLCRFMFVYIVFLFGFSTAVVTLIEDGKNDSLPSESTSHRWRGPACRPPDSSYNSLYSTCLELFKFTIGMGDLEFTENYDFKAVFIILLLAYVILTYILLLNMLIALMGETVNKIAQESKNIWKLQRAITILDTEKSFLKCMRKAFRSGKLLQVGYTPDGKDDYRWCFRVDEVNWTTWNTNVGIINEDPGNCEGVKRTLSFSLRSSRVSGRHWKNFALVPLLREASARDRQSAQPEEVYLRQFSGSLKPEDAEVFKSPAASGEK
#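 Fluo-8 calcium influx in TRPV1-expressing cells, kinetic read (ex 480/em 520 nm). Compound added and read 3 min for agonist activity, followed by capsaicin at EC20 final and 2 min further read for enhancement.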
# TRPML1 agonist = qHTS for Agonists of the Human Mucolipin Transient Receptor Potential 1 (TRPML1); TRPML1-expressing cells, Ca2+ dye fluorescence, FDSS; Mucolipin-1 (Homo sapiens), Q9GZU1; AID 624414, 2012; activation, % (no concentration beside the values); 410,000 compounds, 0.12% hits; in the data active means activation above about 50%; inconclusive means mostly about 30% to 49%; further: 0% is about no effect
#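 Tet-induced TRPML1-DL cells, 1,500 per well, cultured overnight, were loaded with a no-wash Ca2+ dye for 45–90 min. Calcium fluorescence was recorded on the FDSS for 110 s after compound addition, before the EC80 agonist (4 uM 54-4) was added.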
# TRPV1 ag = HTS Assay for Compounds that Act as Agonists of the Vanilloid Receptor 1 | activation, % at 8.33 µM | Transient receptor potential cation channel subfamily V member 1 (Homo sapiens), Q8NER1 | TRPV1-expressing cells, Fluo-8 calcium influx, agonist mode | 320,000 compounds, 0.19% hits | AID 540275, 2011; in the data active means activation above about 80%; inconclusive means between about 30% and that limit; further: 0% is about no effect
#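 TRPV1-expressing cells were cultured overnight at 35.5C and loaded with Fluo-8 calcium dye for 40 to 90 min at room temperature. After a 10 s baseline, compound was added and calcium influx was read kinetically for 3 min (ex 480/em 520 nm).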
# * = called active by the depositor; u = inconclusive; x = no result shown.
SMILES,TRPML1 blocker,TRPV1 potentiator,TRPML1 agonist,TRPV1 ag
Cc1ccc(C(C)C)c(OCc2ccc(C(=O)Nc3ccc(S(N)(=O)=O)cc3C)o2)c1,25.6,x,3.8,x
O=C(Nc1ccc2c(c1)CCC2)c1cccc(F)c1,10.3,-17.0,-0.1,97.4*
CCCC(=O)N1CCN(c2nc(CC(C)C)c3c(c2C#N)CCC3)CC1,28.7,-22.7,2.2,83.2*
COc1cc(/C=N/N2C(=O)CSC2=S)ccc1O,-15.4,3.1,1.6,-0.5
O=C(O)c1cccc(N2C(=O)c3cccc4c(Cl)ccc(c34)C2=O)c1,-3.8,13.0,0.0,-3.4
CCOC(=O)c1c(Nc2cccc(O)c2)nnc(-c2ccccc2)c1-c1ccccc1,13.4,x,3.1,x
CCCCCNC(=O)c1c[nH]c2ccc(S(=O)(=O)N3CCC(C)CC3)cc2c1=O,-50.4*,x,1.4,x
CC(C)(C)c1ccc(C(=O)Nc2ccc(Cl)cc2)cc1,-6.4,7.8,0.6,80.4*
CCOC(=O)c1ccc(NC(=O)NCc2ccccc2OC)cc1,3.3,15.8,-0.4,83.6*
O=C(NCc1ccccc1Cl)C1CCCN(c2ncnc3c2nc2n3CCCCC2)C1 (centres undefined),-4.5,-9.1,1.2,80.7*
CCOc1c(Nc2ccc(C(C)C)cc2)c(=O)c1=O,24.8,-0.7,-1.3,83.4*
C(=C\c1ccnc2ccccc12)/c1ccc(N2CCOCC2)cc1,x,x,-1.1,x
Cc1ccc(C)c(NC(=O)CCn2nc(C)c3c(C)n(-c4ccccc4)nc3c2=O)c1,-53.9*,x,-0.9,x
O=C(CCNC(=O)c1ccc([N+](=O)[O-])cc1)NCCC1=CCCCC1,5.0,-0.1,0.1,0.9
CC1CCN(S(=O)(=O)c2ccc(C(C)C)cc2)CC1,-9.9,0.3,114.9*,-1.9
O=C(Nc1ccccc1)Nc1cccc(NC(=O)Nc2ccccc2)c1F,-8.0,1.1,1.1,1.5
CCCN1C(=O)c2cccc3c(N4CCCCC4)ccc(c23)C1=O,-3.1,-6.4,8.5,17.2
Cc1nn(C)c(C)c1N1C(=O)c2cccc3c(Br)ccc(c23)C1=O,-11.9,u,-0.9,0.4
COc1cc(/C=C/C(=O)c2ccc3c(c2)OCO3)cc(Cl)c1O,2.4,-0.4,55.8*,u
O=C(NCc1cccnc1)c1ccc(-c2ccc(Cl)cc2)o1,-10.4,-16.7,1.0,85.5*
CN(C(=O)CSc1nnc2[nH]c(=O)cc(-c3ccccc3)n12)c1ccccc1,23.3,x,2.1,x
Clc1ccccc1Cc1cn2cc(-c3ccccc3)nc2s1,10.7,x,2.3,x
CN(C)c1ccc(/C=C/c2ccnc3c(Cl)cccc23)cc1,x,x,54.2*,x
Cc1cc(N2CCCCC2)nc(N)n1,-10.3,-9.1,55.8*,18.5
CCOC(=O)[C@H]1[C@H]2COc3ccc(OC)cc3[C@@H]2N2C(=O)c3ccc(Cl)cc3NC(=O)[C@@]12C,37.7,u,-0.2,90.2*
SMILES,TRPML1 blocker,TRPV1 potentiator,TRPML1 agonist,TRPV1 ag
Cc1ccc(Cl)cc1NC(=O)Nc1cn(CC(C)C)c(=O)c2ccccc12,1.5,x,57.1*,x
Cc1ccc(C(=O)NC(=S)NNC(=O)c2ccccc2)cc1,-14.3,-19.2,69.5*,24.7
CN(C)S(=O)(=O)c1cccc(NC(=O)C2CCN(S(=O)(=O)c3cccs3)CC2)c1,15.4,x,4.4,x
CCCN(C(=O)COC(=O)CCC(=O)c1ccccc1)c1c(N)n(Cc2ccccc2)c(=O)[nH]c1=O,-0.4,x,0.0,x
CC(=O)c1cccc(NC(=O)c2ccc3c(c2)CCCC3)c1,-12.1,-0.6,0.2,87.0*
Cc1cccc(N2C(=O)c3cccc4c(N)ccc(c34)C2=O)c1,-9.9,14.5,104.0*,148.4*
O=C(O)c1ccc(-n2c(/C=C\c3ccc(O)cc3)nc3ccccc3c2=O)cc1,53.6,x,4.1,x
Cc1nn(-c2ccccc2)c(C)c1/C=N/n1c(-c2ccccc2Br)n[nH]c1=S,-69.2*,-4.7,2.9,20.8
Cc1ccc2nc(NC(=O)CS(=O)(=O)Cc3ccccc3)sc2c1,-10.9,-0.1,0.9,84.6*
CN(C)c1ccc(C(=O)/C=C/c2cccnc2)cc1,x,27.4,x,-2.4
CC(C)(C)NC(=O)c1cccc(NC(=O)c2ccc3c(c2)C(=O)N(C(C)(C)C)C3=O)c1,10.4,-3.2,1.6,-4.5
CCCc1nc2ccc(Cl)cn2c1Cc1ccccc1,17.8,x,1.1,x
Cc1ccc(OC(C)C(=O)N2CCN(CCc3ccccn3)CC2)cc1C (centres undefined),5.8,x,-0.4,x
Cc1ccc2c(=O)cc(C(=O)Nc3c(C)cccc3C)oc2c1,1.5,x,0.9,x
CC(C)c1ccc(NC2CCCN(C(=O)c3cccc4nccnc34)C2)cc1 (centres undefined),6.4,-10.9,-0.6,84.6*
Cc1ccc(CNC(=O)c2cccc3c2C(=O)c2ccc(N4CCOCC4)cc2S3(=O)=O)cc1,24.5,0.6,6.2,2.3
Cc1ccc(C(=O)Nc2nc(-c3cccnc3)cs2)o1,-8.9,-3.6,-0.1,6.5
CCOC(=O)c1cc2c(=O)n3ccccc3nc2n(CC2CCCO2)c1=NC(=O)c1ccc(C)cc1 (centres undefined),7.1,x,2.3,x
Cc1cc(C(=O)NCCC2=CCCCC2)ccc1[N+](=O)[O-],9.6,-22.3,0.2,83.3*
COc1ccc(NC(=O)Cn2cc(S(=O)(=O)Cc3ccc(F)cc3)c3ccccc32)cc1OC,0.5,x,0.0,x
Cc1cc(N2CCC(C)CC2)c(F)cc1[N+](=O)[O-],-6.1,-15.7,1.5,3.8
Cc1ccc(NC(=O)c2ccc(S(=O)(=O)NCc3ccco3)cc2)cc1,-6.4,0.7,0.3,81.9*
CC(C)C[C@H]1CN=C(Nc2ccccc2)N1CCc1cccc(F)c1,9.5,x,79.9*,x
O=C(c1cc(COc2ccc(F)cc2Cl)on1)N1CCCCCC1,6.6,-13.4,0.0,24.6
COc1cc2nc(CCNCc3ccccc3)nc(NC3CCN(C)CC3)c2cc1OC,x,x,-0.4,x
Cc1nnc(N2CCC(C(=O)NCCc3ccccc3Cl)CC2)c2nn(-c3ccccc3)c(C)c12,63.8,x,2.2,x
Cc1c(OCC(=O)N2CCC(C(N)=O)CC2)ccc2c1oc(=O)c1ccccc12,x,6.5,x,90.8*
CC1CCN(c2ccc(NC(=O)Cc3ccccc3)cc2)CC1,-50.9*,-8.0,-0.2,u
Cc1ccc2c(CC(=O)Nc3ccc4nc(N5CCOCC5)sc4c3)coc2c1,4.3,x,0.3,x
Cc1ccc2onc(CC(=O)Nc3cc(F)ccc3F)c2c1,4.2,x,2.4,x
